Pol eta inh: DNA polymerase eta (human) inhibition; recombinant Pol eta, fluorescent DNA replication assay; 390,000 compounds, 1.2% hits; Potency, µM (series often up to 114 µM), for the others: at the highest dose activity change, negative = inhibition, hits mostly inhibitors; note: % is set by controls: 0 for no effect and ±100 for the full control effect
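Pol eta at 10 nM preincubated with compounds 15 min at room temperature; reaction started with fluorescent substrate (50 nM final) and read kinetically at 0 and 10 min.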
Pol beta inh: DNA polymerase beta (human) inhibition. P06746. Pol beta primer extension/strand displacement, fluorescence kinetic. Potency, µM (doses to about 114 µM), inactives show at the top dose activity change, negative = inhibition, hits mostly inhibitors. 340,000 compounds, 1.3% hits. AID 485314; note: % is set by controls: 0 for no effect and ±100 for the full control effect
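Human Pol beta at 10 nM; strand-displacement substrate 50 nM final. Compound exposure 15 min at room temperature before start, reaction 10 min at room temperature.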
POLK inh: inhibitors of human DNA polymerase kappa | Q9UBT6 | purified Pol kappa, fluorescent DNA synthesis assay, 10 min | Potency, µM (titrated, usually from 107 µM), without a hit: top-dose activity, negative = inhibition, usual class: inhibitors | 400,000 compounds, 0.53% hits | AID 588579; note: % is set by controls: 0 for no effect and ±100 for the full control effect
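Activity was followed as the change in fluorescence between reads at 0 and 10 min after starting the reaction with 50 nM substrate. Beforehand, 10 nM polymerase had been preincubated with compound for 15 min at room temperature.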
POLI inh: DNA polymerase iota (human) inhibition; Q9UNA4; Pol iota fluorescent replication assay, 10 min; Potency, µM (doses to about 115 µM), for the others: at the highest dose activity, negative = inhibition, most hits filed as inhibitors; 390,000 compounds, 1% hits; AID 588590
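Pol iota at 10 nM preincubated 15 min with compounds at room temperature; reaction started with fluorescent substrate, 50 nM final. Fluorescence read kinetically at 0 and 10 min; buffer-only wells as negative control.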
FEN1 inh: human FEN1 inhibition; Recombinant FEN1 flap cleavage, fluorescence, 15 min; AID 588795; Potency, µM (titrated, usually from 114 µM), for the others: top-dose activity change, negative = inhibition, hits mostly inhibitors; 390,000 compounds, 0.35% hits; note: % is set by controls: 0 for no effect and ±100 for the full control effect; nearly all actives have a fitted effect of over 65% in size
Target sequence (P39748 whole entry, looked up): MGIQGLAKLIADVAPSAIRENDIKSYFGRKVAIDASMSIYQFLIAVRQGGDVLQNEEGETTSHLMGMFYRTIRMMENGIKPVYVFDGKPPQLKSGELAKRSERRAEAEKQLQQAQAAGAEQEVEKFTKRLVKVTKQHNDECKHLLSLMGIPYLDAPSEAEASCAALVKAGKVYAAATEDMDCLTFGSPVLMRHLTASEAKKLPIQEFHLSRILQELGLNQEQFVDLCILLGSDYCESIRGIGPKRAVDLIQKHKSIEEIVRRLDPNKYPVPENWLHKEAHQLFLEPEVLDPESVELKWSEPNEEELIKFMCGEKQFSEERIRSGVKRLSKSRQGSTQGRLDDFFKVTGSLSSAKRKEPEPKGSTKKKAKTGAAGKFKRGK
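With each library titrated from low to high concentration, compounds met 10 nM FEN1 for 15 min at room temperature before 50 nM substrate was added; readings at 0 and 15 min fed four-parameter Hill curve fits.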
TDP1 inh: inhibitors of human tyrosyl-DNA phosphodiesterase TDP1; Q9NUW8; recombinant TDP1, AlphaScreen DNA substrate cleavage; Potency, µM (series often up to 130 µM), inactives show at the highest dose activity change, negative = inhibition, most hits filed as inhibitors; 350,000 compounds, 0.28% hits; note: % is set by controls: 0 for no effect and ±100 for the full control effect; nearly all actives have a fitted effect of over 40% in size
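Recombinant E. coli-expressed Tdp1 (1 nM) preincubated with compound 15 min at RT, then 5'-biotin/3'-phosphotyrosine-FITC DNA substrate (15 nM) added for 5 min. AlphaScreen beads (10 ug/ml) added, 10 min RT; tyrosine-FITC cleavage read as signal loss.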
The depositor's hits bear a star; ? = inconclusive; . = no result shown; ! = repeats disagree; [ ] = remark or other dose. Most compounds without a hit are left out; they make up all but 2.4% or so of the library. Calls come from the whole dose curve; as a rule, active = well fitted curve in the direction sought with a large enough effect; inconclusive = small, poorly fitted or top-dose-only effect, or another doubt; inactive = no such curve, though single readings can be large; an effect the other way counts as inactive or inconclusive. Potency is the fitted concentration of half-maximal effect.

SMILES	Pol eta inh	Pol beta inh	POLK inh	POLI inh	FEN1 inh	TDP1 inh
CCCc1nc2oc3cc(OC)ccc3c(=O)c2c(=O)n1Cc1ccco1	?	45µM*	-43%	?	-15%	.
CCOc1cccc(CNc2ccc(O)cc2)c1OCc1ccccc1Cl	?	-9%	-24%	8.9µM*	?	8%
O=C(O)CC1CCC(=C(Cl)Cl)C1 (configuration not stated)	50µM*	?	-16%	?	-17%	.
COc1cccc(C2Nc3ccc4ccccc4c3C3=C2C(=O)CCC3)c1O (configuration not stated)	-12%	89µM*	1%	155%	8%	.
CN(C)c1ccc(/C=C/c2nc3ccccc3c(=O)n2-c2ccc(C(=O)O)cc2)cc1	25µM*	-1%	?	?	-4%	.
COc1ccc(/C=N/Nc2ccccc2C(=O)O)cc1Cn1cc([N+](=O)[O-])cn1	-2%	-4%	-19%	?	-3%	2%
COC(=O)c1ccc2c(c1)NC(=O)C1CCCN21 (configuration not stated)	-4%	.	-3%	5%	?	.
CCn1c(O)c2ccc(C(=O)N=NC(=O)c3ccccc3)cc2c1O	-3%	58%	-5%	13%	0%	5%
O=C(O)c1ccccc1-c1ccccc1C(=O)Nc1ccc2c(c1)oc(=O)c1ccccc12	5%	.	.	.	.	.
Cc1ccc(NC(=O)c2cccc3c2C(=O)N(C2CCCCC2)C3)c(Cl)c1	-26%	17%	2%	8%	-8%	3%
CCc1ccc([C@@H]2CC=C(C(=O)O)[C@H](c3ccc(C(C)(C)C)cc3)N2S(=O)(=O)c2ccc(C)cc2)cc1	32µM*	.	-30%	26%	?	-8%
c1coc(-c2cnc3ccccc3n2)c1	-13%	.	.	.	.	.
CN=c1sc2c(n1C)C(=O)c1ccccc1C2=O	79µM*	.	-3%	?	-4%	.
Cn1nnnc1Sc1ncnc2scc(-c3ccccc3C(F)(F)F)c12	-4%	.	6%	-9%	-13%	8.9µM*
CC(C)n1c(SCC(=O)Nc2nncs2)nnc1-c1ccco1	7.9µM*	20µM*	79µM*	16µM*	?	11µM*
O=C(Cc1coc2cc3c(cc12)CCC3)OCc1cc(=O)n2c(n1)sc1ccccc12	10µM*	10µM*	89µM*	?	-1%	-12%
COc1ccc2[nH]c(C)cc(=O)c2c1	-1%	-3%	-5%	13%	1%	-5%
Cc1[nH][nH]c(=O)c1C(c1ccc(-c2ccc(F)cc2)o1)c1c(C)[nH][nH]c1=O	-25%	?	-9%	7.1µM*	0%	10%
Cc1ccc(NC2=C(NCCO)C(=O)c3ccccc3C2=O)cc1	-12%	-12%	-18%	20µM*	-11%	8%
CN(C)C(=O)c1ccc(-c2ccc3ncnc(N(C)C)c3c2)cc1	.	.	-1%[60.1 µM]	.	.	.
COc1cc(-c2nc3ccccn3c2/N=C/c2cccc(F)c2)ccc1O	-16%	23%	-8%	45%	-20%	-3%
CCc1ccc(C2CC(=O)N3CN(c4ccccc4)CSC3=C2C#N)cc1 (configuration not stated)	-3%	40µM*	-18%	?	?	8%
O=C(/C=C/c1ccc(I)cc1)c1ccc(B(O)O)cc1	.	.	6%[60.1 µM]	.	.	7%
CN(C)[C@@H]1C(=O)C(C(=O)NCN2CCCC2)=C(O)[C@@]2(O)C(=O)C3=C(O)c4c(O)cccc4[C@@](C)(O)C3CC12 (some centres not stated)	.	0.5µM*	.	.	.	0.71µM*
CC(C)OC(=O)c1c(-c2ccccc2)c(-c2ccccc2)nn(C)c1=O	-6%	2%	-20%	11%	10%	5%
SMILES	Pol eta inh	Pol beta inh	POLK inh	POLI inh	FEN1 inh	TDP1 inh
COC(=O)C1[C@H]2SC(C)(C)C(C(=O)OC)N2C(=O)N1Cc1ccccc1 (some centres not stated)	.	.	-11%	6%	-1%	.
COC(=O)c1cccc(NC(=O)CSc2nc(O)c(-c3ccccc3)c(=O)[nH]2)c1	25µM*	?	?	?	10%	.
O=C(CCn1cnc2ccccc2c1=O)NCc1ccccc1	?	20µM*	-6%[60.1 µM]	-5%	14%	0%
CCOc1cc(N2CCOCC2)c(OCC)cc1NS(=O)(=O)c1cc(NC(C)=O)ccc1OC	?	?	?	25µM*	-14%	.
O=C(Nc1ccc(O)cc1C(=O)O)c1ccc2c(c1)C(=O)N(Cc1ccco1)C2=O	40µM*	?	-28%	?	?	9%
Cc1ccc(-c2cc(C(=O)Nc3ccc(S(=O)(=O)Nc4nccs4)cc3)c3ccccc3n2)c(C)c1	35µM*	0%[57.1 µM]	-21%	?	-13%	11%
O=C(O)CN1C(=O)/C(=C/C=C/c2ccccc2)SC1=S	-22%	-23%	-39%	?	-1%	0%
Cc1ccc(CSCC(Nc2ccc(C(=O)O)cc2[N+](=O)[O-])C(=O)O)cc1 (configuration not stated)	-3%	27%	-4%[60.1 µM]	1%	-1%	0%
O=C(OCc1nnc(-c2ccccc2)o1)c1ccc(S(=O)(=O)NCc2ccco2)cc1	22µM*	3.5µM*	?	?	-12%	-3%
CCCc1nn2c(C)c(-c3ccccc3)nc2s1	-19%	11%	-1%	-9%	4%	-14%
COc1ccc(/C(C)=N/Nc2ccccc2Cl)c(O)c1	-14%	?	1%	-10%	15%	40µM*
Cc1ccc2nc(N3CCN(c4cccc(Cl)c4)CC3)c(-n3nc(C)cc3C)nc2c1	-25%	1%	8%	3%	6%	-10%
CC(C)OC(=O)c1ccc(N2C(=O)C3CC=CCC3C2=O)cc1 (configuration not stated)	-15%	-1%	4%	6%	12%	4%
O=C(CCCN1C(=O)/C(=C/c2cccs2)SC1=S)Nc1cc([N+](=O)[O-])ccc1O	-17%	2%	-16%	30%	-11%	4%
Cc1ccc(C)c(NS(=O)(=O)c2ccc3[nH]c(=O)oc3c2)c1	32µM*	32µM*	?	?	-6%	2%
CNC(=O)COC(=O)c1c2c(nc3ccccc13)CCC2	25µM*	20µM*	?	8.9µM*	?	.
O=C(O)c1cccc2c1-c1ccc(Cl)cc1C2=O	-8%	.	-18%	16%	6%	.
c1ccc(Cn2c(SCc3nc4ccccc4s3)nnc2-c2ccco2)cc1	14µM*	50µM*	?	22µM*	?	4%
Cc1cc(C)nc(SCc2ccc(C(=O)N/N=C/c3ccco3)cc2)n1	-4%	14µM*	-3%	100%	-1%	5%
O=C(c1ccc(S(=O)(=O)NCc2ccco2)cc1)N1CCCC1	-4%	1%	-1%	16%	-12%	7%
Cc1ccc(NS(=O)(=O)c2ccc(-c3ccccc3)cc2)cc1C	.	.	.	.	.	-4%
Cc1ccc2cccc(OCC(=O)c3cc(C)n(Cc4ccco4)c3C)c2n1	.	11µM*	.	.	.	9%

Assay outcomes deposited in PubChem by National Center for Advancing Translational Sciences (NCATS).
